Experimental data reported in PubChem BioAssay AID1004 (SRMLSC, 2008).
Active and inactive are the calls of the source.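 The calls were made as follows: active = viability at 10 µM of 29.74% or lower, 3 SD below the compound median; inactive = the rest.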

Experiment: viability of HCT116 lacking mutant beta-catenin – cell-based, DP diverse set, validation, pilot screen (AID 1004)
Details: HCT116 (mutant beta-catenin deleted) viability, CellTiter-Glo, 60 h; at 10 µM; hits give low values

SMILES | viability
C=C(C)[C@H]1CC=C(CO)CC1 | 99.5% (inactive)
C/C(=C\CNc1ncnc2c1ncn2[C@@H]1O[C@H](CO)[C@@H](O)[C@H]1O)CO | 102% (inactive)
COc1ccc(CCN2CCC(Nc3nc4ccccc4n3Cc3ccc(F)cc3)CC2)cc1 | 44.6% (inactive)
CC(C)NCC(O)COc1cccc2ccccc12 (stereo not given) | 94.6% (inactive)
C[C@@H]1CC[C@]2(C(=O)O)CC[C@]3(C)C(=CCC4[C@@]5(C)C[C@@H](O)[C@H](O)[C@@](C)(CO)C5[C@H](O)C[C@]43C)C2[C@H]1C (stereo not given in full) | 95.4% (inactive)
COC(=O)C1=C(C)NC(C)=C(C(=O)OCCNCc2ccccc2)C1c1cccc([N+](=O)[O-])c1 (stereo not given) | 79.3% (inactive)
[O][C@H]1[C@@H](O)[C@@H](CO)O[C@@H](O[C@@H]2[C@@H]3OC[C@H]2O[C@H](O[C@@H]2[C@@H](O)[C@H](C[C@@H]4[C@@H]5OC[C@H]4O[CH][C@@H]5O)O[C@H](CO)[C@@H]2OS(=O)(=O)O)[C@@H]3OS(=O)(=O)O)[C@@H]1O | 96.4% (inactive)
CC(C)C[C@H]1C(=O)N2CCC[C@H]2[C@]2(O)O[C@](NC(=O)[C@@H]3C=C4c5cccc6[nH]c(Br)c(c56)C[C@H]4N(C)C3)(C(C)C)C(=O)N12 | 89.9% (inactive)
COc1cc2c(c(OC)c1OC)-c1ccc(OC)c(=O)cc1[C@@H](NC(C)=O)CC2 | 39.6% (inactive)
COc1ccc2cc1Oc1ccc(cc1)C[C@H]1c3c(cc4c(c3Oc3cc5c(cc3OC)CCN(C)[C@@H]5C2)OCO4)CCN1C | 66.6% (inactive)
CC1(COc2ccc(CC3SC(=O)NC3=O)cc2)CCCCC1 (stereo not given) | 97% (inactive)
CCOC(=O)c1ncn2c1CN(C)C(=O)c1cc(F)ccc1-2 | 99.8% (inactive)
C=CCc1ccc(O)c(-c2cc(CC=C)ccc2O)c1 | 99.2% (inactive)
COc1ccc(CC(N)C(=O)N[C@H]2[C@@H](O)[C@H](n3cnc4c(N(C)C)ncnc43)O[C@@H]2CO)cc1 (stereo not given in full) | 7.16% (active)
O=C(c1ccc(F)cc1)C1CCN(CCn2c(=O)[nH]c3ccccc3c2=O)CC1 | 104% (inactive)
CC(C)CC(=O)N[C@H](C(=O)N[C@H](C(=O)N[C@@H](CC(C)C)[C@@H](O)CC(=O)N[C@@H](C)C(=O)N[C@@H](CC(C)C)[C@@H](O)CC(=O)O)C(C)C)C(C)C | 100% (inactive)
Cc1c(C)c2c(c(C)c1O)CCC(C)(COc1ccc(CC3SC(=O)NC3=O)cc1)O2 (stereo not given) | 92% (inactive)
O=C(c1ccccc1)c1ccccc1 | 97.8% (inactive)
COc1c(C)c2c(c(O)c1C/C=C(\C)CCC(=O)O)C(=O)OC2 | 49.1% (inactive)
CCC(C)C(O)C(C)C(=O)C(C)/C=C(\C)CC(C)C1OC(=O)C1CC (stereo not given) | 107% (inactive)
CC1(C)CCC[C@@](C)([C@H]2CC[C@]3(C)[C@@H]2[C@H](O)C[C@@H]2[C@@]4(C)CC[C@H](O)C(C)(C)[C@@H]4[C@@H](O)C[C@]23C)O1 | 97.9% (inactive)
COC(=O)Nc1nc2ccc(C(=O)c3cccs3)cc2[nH]1 | 38.8% (inactive)
Cc1c2oc3c(C)ccc(C(=O)N[C@@H]4C(=O)N[C@H](C(C)C)C(=O)N5CCC[C@H]5C(=O)N(C)CC(=O)N(C)[C@@H](C(C)C)C(=O)O[C@@H]4C)c3nc-2c(C(=O)N[C@@H]2C(=O)N[C@H](C(C)C)C(=O)N3CCC[C@H]3C(=O)N(C)CC(=O)N(C)[C@@H](C(C)C)C(=O)O[C@@H]2C)c(N)c1=O | 26% (active)
C/C=C1/C2C=C(C)CC1(N)c1ccc(=O)[nH]c1C2 (stereo not given) | 106% (inactive)
C=C(CCC12O[C@H](C(=O)O)[C@@](O)(C(=O)O)[C@](C(=O)O)(O1)[C@H](OC(=O)/C=C/[C@@H](C)C[C@@H](C)CC)[C@H]2O)[C@@H](OC(C)=O)[C@H](C)Cc1ccccc1 | 100% (inactive)
COc1cc([C@@H]2c3cc4c(cc3[C@H](O)[C@H]3COC(=O)[C@H]23)OCO4)cc(OC)c1OC | 37.4% (inactive)
C=C1OC(CO)(n2cnc3c(N)ncnc32)C(O)C1O (stereo not given) | 95.1% (inactive)
O=c1c(-c2ccc(O)cc2)coc2cc(O)ccc12 | 91% (inactive)
CC(C)C[C@@H](NC(=O)[C@@H](O)[C@H](N)Cc1ccccc1)C(=O)O | 92.8% (inactive)
C[C@]12CCC(=O)C=C1CC[C@@H]1[C@@H]2[C@@H](O)C[C@@]2(C)[C@H]1CC[C@]2(O)C(=O)CO | 98.9% (inactive)
